“And” between values parts separate entries of the source, which are not always exact repeats. Equal values may be shown once. About 2,000 (36%) of roughly 5,500 compounds were called active. Not shown: some 18% with an inconclusive outcome. No stated cut-off is given here; in the data, active means normalized growth mostly below about 0.91 (no sharp cut-off); inconclusive means no clear call, values can overlap the other calls; inactive means mostly above about 0.92. Some of the results follow.
Experiment: chemical genetic growth profiling, strain panel (AID 1159580);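 further: tested at 20 µM; growth read once vehicle control cultures reached saturation at 30 °C; 1 = growth at the plate median or of vehicle wells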
Details: growth OD
[1] = S. cerevisiae deletion strains, locus YAR019C, strain CDC15, stronger effect = lower value
[2] = S. cerevisiae deletion strains, locus YBL105C, strain PKC1, stronger effect = lower value
[3] = S. cerevisiae deletion strains, locus YBR135W, strain CKS1, stronger effect = lower value
[4] = S. cerevisiae deletion strains, locus YBR136W, strain MEC1, stronger effect = lower value
[5] = S. cerevisiae deletion strains, locus YBR160W, strain CDC28, stronger effect = lower value
[6] = S. cerevisiae deletion strains, locus YDL017W, strain CDC7, stronger effect = lower value
[7] = S. cerevisiae deletion strains, locus YDL028C, strain MPS1, stronger effect = lower value
[8] = S. cerevisiae deletion strains, locus YDL101C, strain DUN1, stronger effect = lower value
[9] = S. cerevisiae deletion strains, locus YDL108W, strain KIN28, stronger effect = lower value
[10] = S. cerevisiae deletion strains, locus YDL132W, strain cdc53, stronger effect = lower value
[11] = S. cerevisiae deletion strains, locus YDL214C, strain PRR2, stronger effect = lower value
[12] = S. cerevisiae deletion strains, locus YDR052C, strain DBF4, stronger effect = lower value
[13] = S. cerevisiae deletion strains, locus YDR054C, strain cdc34, stronger effect = lower value
[14] = S. cerevisiae deletion strains, locus YDR226W, strain ADK1, stronger effect = lower value
[15] = S. cerevisiae deletion strains, locus YDR477W, strain SNF1, stronger effect = lower value
[16] = S. cerevisiae deletion strains, locus YER123W, strain YCK3, stronger effect = lower value
[17] = S. cerevisiae deletion strains, locus YER133W, strain GLC7, stronger effect = lower value
[18] = S. cerevisiae deletion strains, locus YFL009W, strain cdc4, stronger effect = lower value
[19] = S. cerevisiae deletion strains, locus YFL029C, strain CAK1, stronger effect = lower value
[20] = S. cerevisiae deletion strains, locus YFR003C, strain YPI1, stronger effect = lower value
[21] = S. cerevisiae deletion strains, locus YFR019W, strain FAB1, stronger effect = lower value
[22] = S. cerevisiae deletion strains, locus YFR028C, strain CDC14, stronger effect = lower value
[23] = S. cerevisiae deletion strains, locus YGR040W, strain KSS1, stronger effect = lower value
[24] = S. cerevisiae deletion strains, locus YGR052W, strain FMP48, stronger effect = lower value
[25] = S. cerevisiae deletion strains, locus YGR092W, strain DBF2, stronger effect = lower value
[26] = S. cerevisiae deletion strains, locus YHR030C, strain SLT2, stronger effect = lower value
[27] = S. cerevisiae deletion strains, locus YHR079C, strain IRE1, stronger effect = lower value
[28] = S. cerevisiae deletion strains, locus YHR082C, strain KSP1, stronger effect = lower value
[29] = S. cerevisiae deletion strains, locus YHR205W, strain SCH9, stronger effect = lower value
[30] = S. cerevisiae deletion strains, locus YIL147C, strain SLN1, stronger effect = lower value
[31] = S. cerevisiae deletion strains, locus YJL095W, strain BCK1, stronger effect = lower value
[32] = S. cerevisiae deletion strains, locus YJL128C, strain PBS2, stronger effect = lower value
[33] = S. cerevisiae deletion strains, locus YJL157C, strain FAR1, stronger effect = lower value
[34] = S. cerevisiae deletion strains, locus YJR016C, strain ILV3, stronger effect = lower value
[35] = S. cerevisiae deletion strains, locus YJR066W, strain TOR1 (second series), stronger effect = lower value
[36] = S. cerevisiae deletion strains, locus YJR066W, strain TOR1, stronger effect = lower value
[37] = S. cerevisiae deletion strains, locus YKL048C, strain ELM1, stronger effect = lower value
[38] = S. cerevisiae deletion strains, locus YKL067W, strain YNK1, stronger effect = lower value
[39] = S. cerevisiae deletion strains, locus YKL101W, strain HSL1, stronger effect = lower value
[40] = S. cerevisiae deletion strains, locus YKL193C, strain SDS22, stronger effect = lower value
[41] = S. cerevisiae deletion strains, locus YKL203C, strain TOR2, stronger effect = lower value
[42] = S. cerevisiae deletion strains, locus YLR113W, strain HOG1, stronger effect = lower value
[43] = S. cerevisiae deletion strains, locus YLR133W, strain CKI1, stronger effect = lower value
[44] = S. cerevisiae deletion strains, locus YLR403W, strain SFP1, stronger effect = lower value
[45] = S. cerevisiae deletion strains, locus YML070W, strain DAK1, stronger effect = lower value
[46] = S. cerevisiae deletion strains, locus YMR001C, strain CDC5, stronger effect = lower value
[47] = S. cerevisiae deletion strains, locus YMR205C, strain PFK2 (second series), stronger effect = lower value
[48] = S. cerevisiae deletion strains, locus YMR277W, strain FCP1, stronger effect = lower value
[49] = S. cerevisiae deletion strains, locus YNL006W, strain LST8, stronger effect = lower value
[50] = S. cerevisiae deletion strains, locus YNL020C, strain ARK1, stronger effect = lower value
[51] = S. cerevisiae deletion strains, locus YNL161W, strain CBK1, stronger effect = lower value
[52] = S. cerevisiae deletion strains, locus YNL183C, strain NPR1, stronger effect = lower value
[53] = S. cerevisiae deletion strains, locus YNL207W, strain RIO2, stronger effect = lower value
[54] = S. cerevisiae deletion strains, locus YNL222W, strain SSU72, stronger effect = lower value
[55] = S. cerevisiae deletion strains, locus YNL307C, strain MCK1 (second series), stronger effect = lower value
[56] = S. cerevisiae deletion strains, locus YOL078W, strain AVO1, stronger effect = lower value
[57] = S. cerevisiae deletion strains, locus YOL136C, strain PFK27, stronger effect = lower value
[58] = S. cerevisiae deletion strains, locus YOR061W, strain CKA2, stronger effect = lower value
[59] = S. cerevisiae deletion strains, locus YOR119C, strain RIO1, stronger effect = lower value
[60] = S. cerevisiae deletion strains, locus YOR231W, strain MKK1, stronger effect = lower value
[61] = S. cerevisiae deletion strains, locus YOR329C, strain SCD5, stronger effect = lower value
[62] = S. cerevisiae deletion strains, locus YPL031C, strain PHO85, stronger effect = lower value
[63] = S. cerevisiae deletion strains, locus YPL153C, strain RAD53, stronger effect = lower value
[64] = S. cerevisiae deletion strains, locus YPL204W, strain HRR25, stronger effect = lower value
[65] = S. cerevisiae deletion strains, locus YPL209C, strain IPL1, stronger effect = lower value
[66] = S. cerevisiae deletion strains, locus YPL256C, strain CLN2, stronger effect = lower value
[67] = S. cerevisiae deletion strains, locus YPR025C, strain CCL1, stronger effect = lower value
[68] = S. cerevisiae deletion strains, locus YPR106W, strain ISR1, stronger effect = lower value
[69] = S. cerevisiae deletion strains, locus YPR111W, strain DBF20, stronger effect = lower value
[70] = S. cerevisiae deletion strains, strain NNK1, stronger effect = lower value
[71] = S. cerevisiae deletion strains, strain TSCII, stronger effect = lower value

Measured: normalized growth

CC(=O)Nc1ccc(/C=C/[N+](=O)[O-])cc1
inactive: [1] 0.977 | [2] 0.972 | [3] 0.976 | [4] 0.964 | [5] 0.98 | [6] 0.98 | [7] 0.973 | [8] 0.994 | [9] 0.972 | [10] 0.975 | [11] 0.857 | [12] 0.98 | [13] 0.974 | [14] 0.975 | [15] 0.809 | [16] 0.679 | [17] 0.806 | [18] 0.974 | [19] 0.962 | [20] 0.982 | [22] 0.972 | [23] 0.807 | [24] 0.843 | [25] 0.816 | [27] 0.809 | [28] 0.804 | [29] 0.723 | [30] 0.97 | [31] 0.78 | [32] 0.969 | [33] 0.844 | [34] 0.981 | [35] 0.732 | [36] 0.684 | [37] 0.864 | [38] 0.852 | [39] 0.795 | [40] 0.977 | [41] 0.852 | [43] 0.861 | [44] 0.818 | [45] 0.804 | [46] 0.971 | [47] 0.868 | [48] 0.976 | [49] 0.996 | [50] 0.88 | [51] 0.973 | [52] 0.782 | [53] 0.978 | [54] 0.975 | [55] 0.78 | [56] 0.97 | [57] 0.829 | [58] 0.882 | [59] 0.855 | [60] 0.786 | [61] 0.985 | [62] 0.794 | [63] 0.776 | [64] 0.791 | [65] 0.98 | [67] 0.982 | [68] 0.988 | [69] 0.984 | [70] 0.999 | [71] 0.969
active: [21] 0.629 | [26] 0.697 | [42] 0.628 | [66] 0.642

O=[N+]([O-])/C=C/c1ccsc1
active: S. cerevisiae deletion strains, locus YAL013W, strain DEP1, stronger effect = lower value 0.0965 | [1] 0.0973 | [2] 0.088 | [3] 0.0811 | [4] 0.0958 | [5] 0.0863 | S. cerevisiae deletion strains, locus YBR229C, strain ROT2, stronger effect = lower value 0.0538 | S. cerevisiae deletion strains, locus YCL061C, strain MRC1, stronger effect = lower value 0.0534 | [6] 0.0862 | [7] 0.108 | [8] 0.0979 and 0.0659 | [9] 0.1 | [10] 0.0899 | [11] 0.0917 | [12] 0.0918 | [13] 0.0966 | S. cerevisiae deletion strains, locus YDR150W, strain NUM1, stronger effect = lower value 0.319 | [14] 0.377 | [15] 0.0976 | S. cerevisiae deletion strains, locus YEL061C, strain CIN8, stronger effect = lower value 0.0749 | [16] 0.0988 | [17] 0.0944 | [18] 0.09 | [19] 0.0924 | [20] 0.126 | [21] 0.0932 | [22] 0.0832 | [23] 0.102 | [24] 0.105 | S. cerevisiae deletion strains, locus YGR078C, strain PAC10, stronger effect = lower value 0.0512 | [25] 0.101 | [26] 0.086 and 0.114 | [27] 0.115 | [28] 0.122 | S. cerevisiae deletion strains, locus YHR087W, strain rtc3, stronger effect = lower value 0.0574 | [29] 0.014 | [30] 0.266 | [31] 0.104 | [32] 0.0942 | [33] 0.0861 | S. cerevisiae deletion strains, locus YJL187C, strain SWE1, stronger effect = lower value 0.0512 | [34] 0.0858 | S. cerevisiae deletion strains, locus YJR043C, strain POL32, stronger effect = lower value 0.0674 | [35] 0.0922 | [36] 0.121 | S. cerevisiae deletion strains, locus YJR075W, strain HOC1, stronger effect = lower value 0.072 | [37] 0.109 | [38] 0.0882 | [39] 0.0953 | S. cerevisiae deletion strains, locus YKL190W, strain CNB1, stronger effect = lower value 0.0559 | [40] 0.0818 | [41] 0.102 | S. cerevisiae deletion strains, locus YLR039C, strain RIC1, stronger effect = lower value 0.0823 | S. cerevisiae deletion strains, locus YLR058C, strain SHM2 (second series), stronger effect = lower value 0.0499 | S. cerevisiae deletion strains, locus YLR085C, strain ARP6, stronger effect = lower value 0.0726 | [42] 0.133 | [43] 0.107 | S. cerevisiae deletion strains, locus YLR262C, strain YPT6, stronger effect = lower value 0.074 | [44] 0.0115 | [45] 0.0892 | S. cerevisiae deletion strains, locus YML094W, strain GIM5, stronger effect = lower value 0.0766 | [46] 0.0846 | [47] 0.0874 | S. cerevisiae deletion strains, locus YMR219W, strain ESC1, stronger effect = lower value 0.0511 | S. cerevisiae deletion strains, locus YMR263W, strain SAP30, stronger effect = lower value 0.0973 | [48] 0.0872 | [49] 0.0854 | [50] 0.0962 | S. cerevisiae deletion strains, locus YNL153C, strain GIM3, stronger effect = lower value 0.0541 | [51] 0.0827 | [52] 0.113 | [53] 0.0963 | [54] 0.0831 | S. cerevisiae deletion strains, locus YNL298W, strain CLA4 (second series), stronger effect = lower value 0.0744 | [55] 0.106 | S. cerevisiae deletion strains, locus YNL322C, strain KRE1, stronger effect = lower value 0.238 | S. cerevisiae deletion strains, locus YNR030W, strain Alg12, stronger effect = lower value 0.0788 | [56] 0.0843 | [57] 0.0965 | [58] 0.0882 | [59] 0.112 | [60] 0.109 | [61] 0.0876 | [62] 0.0965 | S. cerevisiae deletion strains, locus YPL055C, strain LGE1, stronger effect = lower value 0.254 | [63] 0.0949 | [64] 0.0984 | [65] 0.0842 | S. cerevisiae deletion strains, locus YPL241C, strain CIN2, stronger effect = lower value 0.106 | [66] 0.133 | [67] 0.0831 | [68] 0.0863 | [69] 0.0864 | S. cerevisiae deletion strains, locus YPR135W, strain CTF4, stronger effect = lower value 0.212 | [70] 0.0961 | [71] 0.0894 | S. cerevisiae strains, strain wild type, stronger effect = lower value 0.0538

Reference: PubChem BioAssay AID1159580 (chemical genetic matrix, 2015)
